Compounds without any hit were thinned out: in the full panel of roughly 83,000, 20% have a hit.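 Method: cells in 96-well plates; compound added at one concentration; 48 h incubation; percent growth measured; values under 10 scored active.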 A number with no mark means an inactive call. Active and inactive are the calls of the source.
Columns and labels:
Assay in all cases: NCI-60 one-dose screen, 48 h (100 = growth as untreated, 0 = no growth, -100 = all killed)
Conditions in all cases: 10 µM unless noted
NCI-H23 lung = test system: NCI-H23 lung
NCI-H226 lung = test system: NCI-H226 lung
NCI-H322M lung = test system: NCI-H322M lung
HOP-62 NSCLC = test system: HOP-62 NSCLC
NCI-H460 lung = test system: NCI-H460 lung
HOP-92 NSCLC = test system: HOP-92 NSCLC
NCI-H522 lung = test system: NCI-H522 lung
A549/ATCC NSCLC = test system: A549/ATCC NSCLC
786-0 renal = test system: 786-0 renal
COLO 205 colon = test system: COLO 205 colon
DU-145 prostate = test system: DU-145 prostate
K-562 leukemia = test system: K-562 leukemia
MALME-3M melanoma = test system: MALME-3M melanoma
MDA-MB-231 breast = test system: MDA-MB-231 breast
RXF 393 renal = test system: RXF 393 renal
SF-268 CNS = test system: SF-268 CNS
SF-295 CNS = test system: SF-295 CNS
SF-539 CNS = test system: SF-539 CNS
UACC-257 melanoma = test system: UACC-257 melanoma
M14 melanoma = test system: M14 melanoma

SMILES | growth (NCI-H23 lung) [%] | growth (NCI-H226 lung) [%] | growth (NCI-H322M lung) [%] | growth (HOP-62 NSCLC) [%] | growth (NCI-H460 lung) [%] | growth (HOP-92 NSCLC) | growth (NCI-H522 lung) | growth (A549/ATCC NSCLC) [%] | growth (786-0 renal) [%] | growth (COLO 205 colon) [%] | growth (DU-145 prostate) [%] | growth (K-562 leukemia) | growth (MALME-3M melanoma) [%] | growth (MDA-MB-231 breast) [%] | growth (RXF 393 renal) | growth (SF-268 CNS) [%] | growth (SF-295 CNS) [%] | growth (SF-539 CNS) [%] | growth (UACC-257 melanoma) [%] | growth (M14 melanoma) [%]
O=Nc1c(-c2cccc([N+](=O)[O-])c2)nc2ncccn12 | 83.4 | 102 | 120 | 100 | 101 | 87.4% | 67.1% | 97.7 | 93.9 | 65.1 | 73.5 | 10.5% | 85.2 | 111 | -3.85% (active) | 92.2 | 107 | 91 | 79.3 | 76.9
N/C(=N\S(=O)(=O)c1ccccc1)Nc1nc2ccccc2s1 | 87.9 | 76.7 | 91.1 | 86.3 | 107 | 76.2% | 73.2% | 95.9 | 95.4 | 96.4 | 111 | 84.9% | 105 | 92.3 | 99.4% | 92.2 | 92.7 | 91.2 | 92.6 | 101
COc1cc2c(cc1O)CCN1C[C@@H](CC(C)C)[C@@H](O)C[C@@H]21 | 99.9 | 96.6 | 105 | 93.5 | 116 | 63.8% | 93.6% | 107 | 92 | 127 | 111 | 96% | 100 | 103 | 107% | 107 | 97.4 | 96.7 | 99.5 | 100
O=S(=O)(NCCCNc1nccc(-n2ccc3cccnc32)n1)c1cccc(C(F)(F)F)c1 | 108 | 104 | 106 | 112 | 104 | 106% | 98.1% | 101 | 102 | 108 | 101 | 100% | 112 | 106 | 103% | 95.5 | 112 | 109 | 108 | 107
Nc1nc(Nc2cc(Cl)cc(Cl)c2)nn1S(=O)(=O)c1ccc2ccccc2c1 | 66.5 | 66.7 | 76.4 | 66 | 27.8 | -10.4% (active) | 69% | 42.7 | 25.5 | 66.5 | 47.7 | 41.5% | 63 | 35.3 | 30.6% | 52.4 | 93.6 | 83.5 | 83.3 | 78.4
C=C1CCC2C(C)(CO)C(O)CCC2(C)C1C/C=C1/C(=O)OCC1O/C=C/c1ccccc1 (stereo not given) | 87.7 | 83.7 | 94.7 | 104 | 75.2 | 76.1% | 60.3% | 71.8 | 93.1 | 101 | 82.8 | 22.9% | 105 | 95.6 | 81.2% | 96.7 | 92.7 | 96.9 | 83.6 | 86.1
CCN(CC)c1ccc(N=O)cc1 | 81.7 | 101 | 87.7 | 91.8 | 58.9 | 51.9% | -80.9% (active) | 59.7 | 91.8 | 13.9 | 80.9 | 23.5% | 71.1 | 47.4 | 72.5% | 59.1 | 92.7 | 77.2 | 33.2 | 75.3
c1cc(C2=N[C@@H]3c4ccccc4C[C@@H]3O2)nc(C2=N[C@@H]3c4ccccc4C[C@@H]3O2)c1 | 98.1 | 101 | 107 | 100 | 109 | 101% | 93.1% | 104 | 98.8 | 106 | 104 | 102% | 103 | 105 | 105% | 97.1 | 86.9 | 97 | 107 | 99.4
O=C(NS(=O)(=O)c1ccccc1)n1cc(-c2ccncc2)c(-c2ccc(Cl)c(O)c2)n1 | 104 | 103 | 103 | 119 | 107 | 99.6% | 85.4% | 98.3 | 100 | 111 | 104 | 88.9% | 27.6 | 112 | 107% | 97.7 | 107 | 97.6 | 91.6 | 34.2
N#C/C(=C1C=C/C(=N/O)C(Cl)=C/1)c1ccc(Cl)cc1 | 104 | 71.5 | 118 | 45.7 | 78.3 | 70.5% | 67.7% | 88.8 | 63.5 | 99.8 | 35.5 | 42.6% | 112 | 61.4 | 81.9% | 54.5 | 141 | 18.8 | 76.2 | 85.1
COc1cc(-c2nn(C(=O)NS(=O)(=O)c3ccccc3)cc2-c2ccncc2)ccc1Cl | 88.1 | 66.9 | 97.2 | 58.9 | 103 | 28.3% | 77% | 71.9 | 71.4 | 70.6 | 91.8 | 101% | 87.3 | 70.5 | 63% | 58.6 | 85.1 | 74.8 | 89.1 | 78.4
Clc1cc(Cl)c2nc(-c3ccc(-c4ccc(/C=N/NC5=NCCN5)cc4)s3)cn2c1 | 94.1 | 89.5 | 99.1 | 88.9 | 98.8 | 14.5% | 103% | 87.7 | 88.5 | 93.7 | 87.4 | 3.66% (active) | 74.9 | 73.9 | 81.4% | 86 | 98.3 | 63.5 | 99 | 97.8
c1cc2[nH]ncc2cc1-c1nc2ccc3[nH]ncc3c2c2c1CCC2 | 70.2 | 42.5 | 58 | 47.6 | 31.5 | 42.5% | 6.78% (active) | 39.4 | 49.7 | 25.7 | 54.3 | 15.4% | 47.3 | 70.2 | 19.5% | 56.2 | 80.6 | 45 | 65.8 | 21
Cn1cnc2c(N3CCN(C(=O)OCc4ccc5c(Cl)cc(Cl)c(O)c5n4)CC3)nc(Cl)nc21 | 86.4 | 72.9 | 70.2 | 53.7 | 27.6 | 70.7% | 80.3% | 51.2 | 92.1 | 109 | 61.1 | 44.9% | 85.2 | 83 | 74.4% | 59.5 | 38.7 | 82.7 | 89.6 | 66.1
Nc1cccc(-c2nc3sccn3c2-c2ccnc(NCCNS(=O)(=O)c3ccc(C(F)(F)F)cc3)n2)c1 | 56 | 29.3 | 42.4 | 49.6 | 43.5 | -6.13% (active) | 71.6% | 30 | 65.5 | 58.8 | 43.4 | 47.2% | 42.1 | 46 | 48.7% | 35.5 | 46.6 | 32 | 65 | 53.6
CC(C)c1ccc2occ(C=C3C(=O)NC(=O)NC3=O)c(=O)c2c1 | 97.5 | 106 | 116 | 101 | 102 | 63% | 88.7% | 100 | 91.6 | 117 | 109 | 72.7% | 93.7 | 98.9 | 87.4% | 89.3 | 119 | 121 | 96.1 | 91.3

From PubChem BioAssay (NCI)
